Potency and max response data for 89 compounds are collected here from PubChem BioAssay AID651814 (National Center for Advancing Translational Sciences (NCATS), 2012).

Among all 2,100 compounds or so, about 590 (28%) were called active. About 42% were inconclusive and are not listed. The list shows a part of the results. Values without a mark were called inactive. The call rests on the fitted dose curve; in most records, active means well fitted inhibition curve with a large enough effect; inconclusive means small, poorly fitted or top-dose-only effect; inactive means flat fitted curve, though single readings scatter.
Potency means the concentration at half of the fitted maximal effect.

DNA dC->dU-editing enzyme APOBEC-3F (Homo sapiens), sequence (Q8IUX4 whole entry, looked up): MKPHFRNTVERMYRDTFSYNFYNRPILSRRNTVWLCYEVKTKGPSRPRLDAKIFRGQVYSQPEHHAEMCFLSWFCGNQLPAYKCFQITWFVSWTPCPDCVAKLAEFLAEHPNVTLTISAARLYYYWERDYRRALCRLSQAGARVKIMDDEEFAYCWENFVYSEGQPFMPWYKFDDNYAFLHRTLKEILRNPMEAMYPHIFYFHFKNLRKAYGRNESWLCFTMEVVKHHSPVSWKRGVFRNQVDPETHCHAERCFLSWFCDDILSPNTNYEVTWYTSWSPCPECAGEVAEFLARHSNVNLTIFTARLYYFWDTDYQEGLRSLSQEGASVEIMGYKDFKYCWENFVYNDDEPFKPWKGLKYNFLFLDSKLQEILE

The target in the assay is DNA dC->dU-editing enzyme APOBEC-3F (Homo sapiens) (UniProt Q8IUX4). The assay is described as follows: qHTS for inhibitors of Vif-A3F interactions: Cherry picks. Further: nearly all actives have a fitted effect of over 70% in size.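 On max response: % of control where 0% means no effect; active compounds raise eYFP fluorescence by blocking Vif-driven A3F loss.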 The conditions noted are these: HeLa A3F-eYFP + Vif (tagged APOBEC3F with the HIV-1 protein that degrades it), eYFP fluorescence, 24 h. The method in brief:
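HeLa cells stably expressing A3F-eYFP plus Vif, cultured overnight, then exposed to compounds at several concentrations for 24 h at 37 deg C. Reduced Vif-driven degradation read as rising eYFP fluorescence (488 nm ex/500-530 nm em) by laser-scanning cytometry; MG132 as positive control.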
In general terms: Quantitative high-throughput screening tests each substance at several concentrations.
As to `CCCCN(CCC(=O)O)c1ccc(/C=C/c2ccnc3ccccc23)cc1`, the Potency was 18.4 µM (active). In the case of `Cc1ccc(-c2ccc(/C=N/NC(N)=S)o2)cc1`, the max response was -8.18%.

On to `Cc1cc2nc(SCCOC(=O)Nc3cccc(Cl)c3)nc(C)c2cc1C`, for which the max response was 3.73%. As to `COc1cnc(-c2ccccn2)nc1Oc1ccc(F)cc1F`, the max response was 2.31%.

On to `CCCOc1ccc(N)cc1N`, for which the max response was 4.36%.

Take `N#CC1=C(N)Oc2c(sc3ccccc23)C1c1ccco1` (centres undefined): the max response is -18.3%. Still for that read-out and setting: next, `COCc1ccc(O)c2ncccc12`: 1.62%. Consider `Cc1ccc(N=Cc2c(O)n(-c3nccs3)c(=O)c3ccccc23)c(C)c1`, for which the max response is -4.13%. Turning to `COc1ccc(-c2cnc3c(NC=O)cc(-c4cc(OC)c(OC)c(OC)c4)cn23)cc1OC`, the Potency was 15.8 µM (active). Still for that read-out and setting: next, `Cc1ccc2[nH]cc(/C=C/c3cc[n+](C)cc3)c2c1`: 1.4 µM (active). Take `CSc1ccc(/C=N/NC(=O)c2ccccc2Cl)cc1`: the max response is -22.8%. For the compound `Cc1noc(C)c1C(=O)OCC(=O)Nc1ccccc1SCC#N`, the max response is -24.1%.

Consider `CC(C)N1CCc2c(sc(NC(=O)c3cc4cc([N+](=O)[O-])ccc4s3)c2C(N)=O)C1`, for which the Potency was 20.6 µM (active). As for `COc1cc(/C=C2/CCC/C(=C\c3cc(O)c(OC)c(Cl)c3)C2=O)cc(Cl)c1O`, the Potency is 8.2 µM (active).

Turning to `Cc1c(N/N=C(\C#N)C(=O)c2ccc(Cl)cc2)c(=O)n(-c2ccccc2)n1C`, the max response is -12.8%.

On to `CC(=O)Nc1ccc(S(=O)(=O)Nc2nc3ccccc3nc2Sc2nncn2C)cc1`, for which the max response was -12.8%. With `N#C/C(=C\c1cccc(O)c1)c1nc2ccccc2o1`, the Potency was 3.53 µM (active). On the same count and under the same terms, next, `c1ccc2c(CCc3c[nH]c4ccccc34)ccnc2c1`: 20.6 µM (active); `Cc1cccc2cc3c(N)c(C(=O)N4CCCc5ccccc54)sc3nc12`: 9.2 µM (active). As for `CCC(C)Sc1ccc(-c2nc3cc(C)ccn3c2NC2CCCCC2)cc1` (centres undefined), the max response is -4.06%. For the compound `N#Cc1c(C(F)(F)F)cc(-c2cccs2)nc1SCC(=O)Nc1cccc(Cl)c1`, the max response is -7.91%. The same measure, in the same setting: in the case of `O=[N+]([O-])c1ccccc1C1Nc2cccc3cccc(c23)N1` it was 1.22%. `COc1ccc(/C=C/C=C2\NC(=S)NC2=O)cc1`: the max response is -26%. Turning to `COc1ccc(-n2c(O)c(/C=N/NS(=O)(=O)c3cc(C)ccc3C)c3ccccc3c2=O)cc1OC`, the Potency was 14.6 µM (active).

In the case of `N#Cc1ccccc1NC(=O)CSc1nc(-c2ccccc2)cc(C(F)(F)F)c1C#N`, the max response is -28.7%. Regarding `N#Cc1c(Nc2ccccc2)[n+]([O-])c2ccc(Cl)cc2[n+]1[O-]`, the max response was -2.22%. For the compound `Oc1ccc(C=NNC(=S)Nc2ccc(F)cc2)c(O)c1`, the max response is -2.9%. Same read-out and setting: in the case of `S=C(NN=Cc1ccccn1)Nc1ccccn1` it was 1.89%.

As to `Clc1ccc(/C=N/NC2=Nc3cccc4cccc2c34)cc1`, the Potency was 14.6 µM (active). As to `Cc1csc(NC(=O)CCC(=O)N(CC(=O)NC2CCCC2)Cc2ccccc2)n1`, the max response was 0.176%.

Take `CCS(=O)(=O)N1N=C(c2ccc(C)cc2)CC1c1cc2ccc(OC)cc2nc1Cl` (centres undefined): the max response was -11.9%. Turning to `COc1ccc(C2CC(c3ccncc3)=NN2c2ccc(S(N)(=O)=O)cc2)cc1` (centres undefined), the Potency was 16.4 µM (active). Still for that read-out and setting: next, `C(=C\c1c[nH]c2ccccc12)/c1nccc2ccccc12`: 10.3 µM (active); `C(=Cc1c[nH]c2ccccc12)c1nccc2ccccc12`: 20.6 µM (active); `Cc1ccc2c(/C=C/c3c[nH]c4ccccc34)ccnc2c1C`: 14.6 µM (active). Consider `c1ccc2c(c1)nc(N1CCOCC1)c1nnnn12`, for which the max response is -7.94%.

With `COC(=O)c1sc(NC(=O)c2ccc([N+](=O)[O-])o2)c(C#N)c1C`, the max response was -29.9%.

Take `CCOC(=O)CCc1ccc(NC(=O)/C=C/c2ccc([N+](=O)[O-])o2)cc1`: the Potency was 8.2 µM (active).

Take `O=C(Nc1ncccn1)c1ccc([N+](=O)[O-])o1`: the max response was -18.8%. In the case of `N#CCc1ccc(NC(=O)/C=C/c2ccc([N+](=O)[O-])o2)cc1`, the Potency was 4.11 µM (active).

Turning to `Nc1ccccc1C=C1Cc2ccccc2C1=O`, the Potency is 11.6 µM (active). For the compound `O=[N+]([O-])c1ccccc1C=NNC(=S)NN=Cc1ccccc1[N+](=O)[O-]`, the max response is -27.9%. Still for that read-out and setting: in the case of `CCN1C/C(=C/c2cccc([N+](=O)[O-])c2)C(=O)/C(=C/c2cccc([N+](=O)[O-])c2)C1` it was -17.2%.

As for `O=C1C(=Cc2ccccc2[N+](=O)[O-])Cc2ccccc21`, the Potency is 18.4 µM (active). `CC(NC(=S)Nc1cccc(C(F)(F)F)c1)C(C)(C)C` (centres undefined): the max response was 1.09%. On the same count and under the same terms, next, `Cc1[nH][nH]c(=O)c1C(c1c(C)[nH][nH]c1=O)c1cn(Cc2ccccc2Cl)c2ccccc12`: -24.8%. For the compound `COc1cc(/C=C(\C#N)c2nc3ccc(C)cc3[nH]2)ccc1OC(C)C`, the Potency is 20.6 µM (active). On the same count and under the same terms, in the case of `Cc1ccc2nc(/C(C#N)=C/c3ccc(O)c(O)c3)[nH]c2c1` it was 15.8 µM (active). In the case of `C=CCNC(=S)N/N=C/c1ccc(C)cc1C`, the max response is -2.08%. Consider `O=[N+]([O-])c1ccc(N/N=C/c2c[nH]c3ccccc23)cc1`, for which the Potency is 14.6 µM (active).

Turning to `O=C(N/N=C/c1c[nH]c2ccccc12)C1COc2ccccc2O1` (centres undefined), the max response is 4.43%. For `Cc1[nH]c2ccccc2c1/C=N/Nc1ccc([N+](=O)[O-])cc1`, the Potency is 18.4 µM (active). On the same count and under the same terms, in the case of `COc1ccccc1NS(=O)(=O)c1cc([N+](=O)[O-])ccc1N/N=C/c1c[nH]c2ccccc12` it was 13 µM (active). Still for that read-out and setting: next, `COc1ccccc1NS(=O)(=O)c1cc([N+](=O)[O-])ccc1N/N=C/c1c(C)[nH]c2ccccc12`: 1.98 µM (active).

With `CCN(CC)c1ccc(NC(=O)c2ccc(=O)[nH]c2)cc1S(=O)(=O)Nc1ccccc1OC`, the max response was -20.2%. `COC(=O)c1cc(Nc2nc3ccccc3nc2NS(=O)(=O)c2ccc(C)cc2)ccc1Cl`: the max response was -5.41%. As to `N=c1n(CC(=O)c2ccc([N+](=O)[O-])cc2)c2ccccc2n1Cc1ccccc1`, the Potency was 14.6 µM (active).

As for `O=C1/C(=C/c2ccc(N3CCCC3)cc2)NC(=S)N1C1CC1`, the Potency was 5.17 µM (active). For the compound `CCOc1cc(N(CC)CC)ccc1/C=C(/C#N)c1nc2ccccc2[nH]1`, the Potency was 1.46 µM (active). As to `Cn1cccc1/C=C1\SC(=Nc2cccc(O)c2)NC1=O`, the Potency is 15.8 µM (active). The same measure, in the same setting: next, `CN1C2CCC1/C(=C/c1cccn1C)C(=O)/C2=C\c1cccn1C`: 16.4 µM (active).

In the case of `O=C(NCCc1ccccc1Cl)c1ccc(Cn2c(=O)c3cccn3c3cccnc32)cc1`, the Potency is 20.6 µM (active). The same measure, in the same setting: in the case of `Cn1cccc1/C=C1\CC(C(C)(C)C)C/C(=C\c2cccn2C)C1=O` (centres undefined) it was 4.11 µM (active). Regarding `O=c1c(Cl)c2oc3ccccc3nc-2c2ccccc12`, the Potency is 18.4 µM (active).

For `COC(=O)c1[nH]c2c(c1C(=O)OC)CCc1ccccc1-2`, the max response was -7.85%. As for `N#C/C(=C/c1ccc(N2CCOCC2)o1)c1ccc(Cl)cc1`, the Potency was 4.61 µM (active). As for `CCN1/C(=C/c2ccc3ccccc3[n+]2CC)C=Cc2ccccc21`, the max response is -17%. In the case of `CCOC(=O)Nc1cc2c(c(N)n1)N=C(c1ccccc1)CN2`, the Potency is 0.0259 µM (active). On to `Cc1nn(-c2ccc(F)cc2)c(Cl)c1/C=C1\C(=O)Nc2ccccc21`, for which the max response is -19.4%. Same read-out and setting: in the case of `S=C(NCCSCc1ccc(Cl)cc1)Nc1ccccc1` it was -0.773%. As to `Cc1ccc(/C=C/c2ccc(N(C)C)cc2)[n+](C)c1`, the Potency is 8.86 µM (active).

On to `Cc1ccc(Cn2c(SCc3ccc(C(=O)NC4CCCC4)cc3)nc3ccncc32)cc1`, for which the max response was -0.957%. The same measure, in the same setting: in the case of `C/C(=N\Nc1nc(C)cc(-c2ccccc2)n1)c1ccc(F)cc1` it was -6.16%. Still for that read-out and setting: in the case of `COC(=O)c1ccccc1NC(=O)C1CC(=O)N(c2ccc(OC)cc2)C1` (centres undefined) it was -29%.

In the case of `CCOC(=O)C1C(=O)C=C(/C=C/c2ccc(N(C)C)cc2)CC1c1ccccc1` (centres undefined), the Potency was 10.3 µM (active). Consider `CCOc1ccc(NC(=O)Cn2c(=O)n(Cc3ccc(C(=O)NCc4ccc(C)cc4)cc3)c(=O)c3ccccc32)cc1`, for which the Potency is 11.6 µM (active). Same read-out and setting: in the case of `Cc1ccc2nc(/C(C#N)=C/c3ccc(-c4cccc(Cl)c4)o3)[nH]c2c1` it was 4.61 µM (active); in that of `CN(C)c1ccc(/C=C/c2ccnc3ccc(Br)cc23)cc1`, 3.66 µM (active); in that of `O=C1S/C(=C\c2ccc(N3CCOCC3)o2)C(=O)N1c1ccccc1`, 3.53 µM (active). Turning to `O=C(Nc1nc2ccccc2s1)c1ccc([N+](=O)[O-])o1`, the max response was -26.2%. Regarding `CN(C)c1ccc(/C=C/c2ccnc3ccc(I)cc23)cc1`, the Potency is 8.2 µM (active). In the case of `CCOC(=O)c1ccc(NC(=S)NC(=O)C2CCCC2)cc1`, the max response was -3.01%.

Take `O=C(O)c1cccc(-c2ccc(/C=N/Nc3ccc([N+](=O)[O-])cc3)o2)c1`: the Potency was 18.4 µM (active). Turning to `CN(C)c1ccc(/C=C/c2cc(N(C)C)nc3ccccc23)cc1`, the Potency is 9.2 µM (active).

`CCOc1ccccc1C1CC(c2cccs2)=NN1S(C)(=O)=O` (centres undefined): the max response was -22.3%.

`Cc1cccc2cc3c(N)c(C(=O)Nc4ccc(N5CCOCC5)cc4)sc3nc12`: the Potency is 11.2 µM (active). Turning to `N#C/C=C/N1CCN(C(=O)c2ccco2)CC1`, the max response is 0.169%. On to `Cc1ccc2c(Cl)c(C)c(N3CCCC3)nc2n1`, for which the max response was 1.73%. On the same count and under the same terms, in the case of `CC(=O)n1cc(/C=N/NC(=O)c2sc(C)nc2C)c2ccccc21` it was -21.7%.
